Shiga inhibitor – Shiga toxin inhibition; Vero cells, Shiga toxin protein synthesis inhibition reporter; inhibition, % at 38.7 µM; actives 9.2% (n = 290,000); in the data active = inhibition mostly above about 28%, no sharp cut-off; inactive = mostly below about 43%
Pf growth 96h – inhibits malaria parasite growth, 96 h; P. falciparum luciferase reporter growth, 96 h; Potency, µM (doses to about 28.7 µM), actives largely listed as inhibitors; actives 6.9% (n = 320,000); AID 504834
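Delayed-death screen, second-generation endpoint: infected erythrocytes, 2% hematocrit, 0.05% parasitemia final; 96 hours at 37 C, 5% CO2; luciferase detection reagent; luminescence decrease equals reduced growth.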
Pf growth 48h – inhibits P. falciparum growth in the first generation, 48 h. P. falciparum luciferase growth in erythrocytes, 48 h. Potency, µM (series often up to 28.7 µM), hits mostly inhibitors. actives 5.9% (n = 310,000). AID 504832
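Luciferase-expressing parasites in RBCs, 2% Hct / 0.1% parasitemia final; RPMI 1640 + 0.5% Albumax; 37 C, 5% CO2, one generation; luminescence read-out, lower signal = inhibition.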
Cycloheximide cs – counter-screen for Shiga toxin inhibitors: cycloheximide protein synthesis inhibition; cell reporter, cycloheximide protein synthesis inhibition counterscreen; max response, %; actives 12% (n = 300,000); AID 2314; in the data active = max response mostly above about 13%, no sharp cut-off; inactive = mostly below about 14%; note: read at 38.3 µM for the half of the compounds with a filed dose
Each line names hits and unclear results; the compound was inactive in the other large screens. Sampled rows, rich in hits. Any-hit rate of the full collection: about 21%. Unless noted, calls come from the whole dose curve; as a rule, active = well fitted inhibition curve with a large enough effect; inconclusive = small, poorly fitted or top-dose-only effect, or another doubt; inactive = no such curve, though single readings can be large or run the other way.

COc1cccc2c1OCC/C2=N\NC(=O)COc1ccc(C)cc1	Shiga inhibitor 24, Pf growth 96h inconclusive
COc1ccc(-c2cn[nH]c2N)cc1OC	none (no result: Pf growth 48h)
CCN1CCN(CCCNC(=O)c2ccc3c(c2)N(Cc2ccc(C)cc2)CCS3)CC1	Pf growth 96h inconclusive, Pf growth 48h 17µM
O=C(NCCc1ccccc1)c1cccc2c1C(=O)N(C1CCCCC1)C2	Pf growth 96h inconclusive, Pf growth 48h inconclusive
O=C(Nc1ncc([N+](=O)[O-])s1)c1cccc([N+](=O)[O-])c1	Shiga inhibitor 105.0, Cycloheximide cs 42.9
O=C(NC1CCCC1)C(c1ccc(N2CCOCC2)cc1)N(Cc1ccccc1)C(=O)c1ccco1 (stereo unspecified)	Pf growth 48h 15µM (no result: Pf growth 96h)
O=C(N/N=C/c1ccco1)c1ccc(OCc2ccccc2)cc1	Pf growth 48h inconclusive, Cycloheximide cs 11.1
O=C(C1CCCO1)N1CCc2ccccc21 (stereo unspecified)	Pf growth 96h inconclusive
Cc1cc2c(C)cc(=O)[nH]c2cc1NC(=O)CCl	Pf growth 96h 8.3µM, Pf growth 48h inconclusive
Cc1nn2c(COc3ccc(NC(=O)c4ccccc4)cc3)nnc2c2ccccc12	Pf growth 96h 6.6µM, Pf growth 48h inconclusive
O=C(CCc1nnc2ccc(NCc3ccccc3)nn12)NC1CCCC1	none
CC1C/C(=C/c2ccco2)C(=O)/C(=C/c2ccco2)C1 (stereo unspecified)	Pf growth 96h 8.3µM
CC(C)=CC(=O)Nc1ccc(OCc2ccccc2)cc1	Shiga inhibitor 126, Pf growth 48h inconclusive, Cycloheximide cs 53
Cc1cccc(N2CCN(C(=O)NC(C)c3ccc(F)c(F)c3)CC2)c1C (stereo unspecified)	Pf growth 96h 11.7µM, Pf growth 48h 11.7µM
O=C(O)c1ccc(NC(=O)c2cccc(NC(=O)c3cccs3)c2)cc1	none
O=C(CN1CCCCC1CO)c1ccc(OC(F)F)cc1 (stereo unspecified)	none
C/C(CC(=O)Nc1ccc(Br)cc1)=N\NC(=O)Cc1csc(N)n1	Cycloheximide cs 29
Cc1ccc(NS(=O)(=O)c2ccc(Cl)nc2)c(C)c1	none (no result: Shiga inhibitor, Cycloheximide cs)
O=C(/C=C/NNC(=O)c1ccccc1)c1ccc(Br)cc1	Shiga inhibitor 70.9, Cycloheximide cs 46.7 (no result: Pf growth 48h)
Cc1nc(N)sc1N=Nc1ccc(Br)cc1	Shiga inhibitor 127, Cycloheximide cs 65 (no result: Pf growth 48h)
O=C(Cn1nnc2ccccc2c1=O)N[C@H](C(=O)O)c1ccccc1	none
COc1ccccc1NC(=O)N1CCN(c2ncccn2)CC1	none (no result: Pf growth 96h)
O=C(CCCC(=O)N1CCc2ccccc21)N1CCc2ccccc21	none
O=C(CSC(=S)N1CCOCC1)Nc1ccc(S(=O)(=O)Nc2ncccn2)cc1	none
COc1ccc(S(=O)(=O)N2CN3CCN(C3)C2)cc1	none
O=C(N/N=C/c1ccccc1C(=O)O)c1cccc(S(=O)(=O)N2CCCCC2)c1	none (no result: Shiga inhibitor, Cycloheximide cs)
C=CCNC(=O)CN(c1cc(Cl)ccc1OC)S(=O)(=O)c1ccc(C)c([N+](=O)[O-])c1	Pf growth 48h 2.62µM
Cc1ccc(-n2c(SCC(=O)N3CCOCC3)nnc2-c2cccnc2)cc1C	Pf growth 96h inconclusive
Cc1cc(C(F)(F)F)nc(Nc2nc(C)c3ccccc3n2)n1	none (no result: Pf growth 96h)
NS(=O)(=O)c1ccc(NC(=O)COc2ccc(S(=O)(=O)N3CCCC3)cc2)cc1	none
O=C(NC(=S)NC1CCN(Cc2ccccc2)CC1)c1ccc(F)cc1	Pf growth 96h inconclusive (no result: Pf growth 48h)
COc1ccc(OC)c(CN2CCCCCC2)c1	none
Cc1cc(C)c2ccc(=O)n(CC(=O)N/N=C/c3ccccc3Cl)c2n1	Pf growth 48h 2.6µM
COc1cccc(-n2c(SCC(=O)Nc3ccc4c(c3)CCC4)nc3ccccc3c2=O)c1	Pf growth 96h inconclusive, Pf growth 48h inconclusive
COc1ccccc1C(=O)O/N=C(\c1ccccc1)c1ccncc1	Pf growth 96h inconclusive
CCc1nnc(NC(=O)OCc2ccccc2)s1	Shiga inhibitor 60.1, Cycloheximide cs 19.8
O=C(Nc1cccc(Cl)c1)/C(=C\c1cccnc1)NC(=O)c1ccco1	none
COc1ccccc1NS(=O)(=O)/C=C/c1ccccc1	Pf growth 96h 8.28µM
CC(=O)c1ccc(Nc2nc(N3CCOCC3)nc(N3CCOCC3)n2)cc1	Cycloheximide cs 17.2
CC(C)C(=O)c1cn(CC(=O)NCc2ccc3c(c2)OCO3)c2ccccc12	Pf growth 48h 11.7µM
Cc1ccc(-n2c(SCC(=O)N3CCN(c4ccccn4)CC3)nnc2N2CCCC2)cc1	Pf growth 96h 8.3µM, Pf growth 48h 9.3µM (no result: Shiga inhibitor, Cycloheximide cs)
C=CCN1CC(O)=C(c2nc3ccccc3[nH]2)C1=N	Shiga inhibitor 127.7, Cycloheximide cs 56.3
CCOc1ccc(-n2c(SCc3nc(-c4ccc(C)cc4)no3)nnc2-c2ccncc2)cc1	Pf growth 96h inconclusive (no result: Pf growth 48h)
COc1ccc(NC(=O)NCc2ccccn2)cc1OC	none
O=S(=O)(c1ccc2c(c1)OCCO2)N1CCC(O)(c2ccc(Cl)cc2)CC1	Pf growth 96h 9.3µM
Cc1cccc(NC(=O)CSCC(=O)OCc2ccccn2)c1	none (no result: Shiga inhibitor, Cycloheximide cs)
COc1ccc(CNc2ncnc3c2[nH]c2cc(OC)c(OC)cc23)cc1	Pf growth 96h 1.7µM, Pf growth 48h 2.1µM
CCc1ccc(C(=O)/C=C/c2cnn(C)c2C)s1	Shiga inhibitor 33.7, Cycloheximide cs 23.0
Cc1cc(/C=C(\C#N)C(=O)NCc2cccs2)c(C)[nH]1	Cycloheximide cs 16
FC(F)(F)c1cccc(NC(=S)NCc2ccccc2)c1	Pf growth 96h 3.3µM, Pf growth 48h inconclusive
COc1ccccc1C(=O)NCC(=O)Nc1ccccc1	none (no result: Pf growth 96h)
COc1cc(C(=O)N(Cc2cc3cc(C)ccc3[nH]c2=O)CC2CCCO2)cc(OC)c1OC (stereo unspecified)	none
CCC(=O)Nc1cccc(C2=NOC3(C2)C[C@H](C(N)=O)N(C(=O)Cc2ccc([N+](=O)[O-])cc2)C3)c1 (stereo partly specified)	none
CCOc1ccc2nc(NC(=O)c3ccc(OCC4CCCO4)cc3)sc2c1 (stereo unspecified)	Shiga inhibitor 35.8, Pf growth 96h inconclusive, Pf growth 48h 8.28µM, Cycloheximide cs 34.6
O=C(NCc1nnc(SCc2ccccc2)n1-c1ccccc1)C12CC3CC(CC(C3)C1)C2	Pf growth 96h inconclusive, Pf growth 48h inconclusive
COc1cc(C(=O)NCc2nnc(SCC(=O)NCCc3ccccc3)o2)cc(OC)c1OC	none
O=C(NCc1ccccc1)C(c1ccc(F)cc1)N(C(=O)c1csnn1)c1ccccc1 (stereo unspecified)	none
CC(C)(C)c1ccc(Cn2cnc(-c3ccc([N+](=O)[O-])cc3)c2)cc1	Shiga inhibitor 54.3, Pf growth 96h inconclusive, Cycloheximide cs 40.3
Cc1ccc(N(NC(=O)C(O)(c2ccccc2)c2ccccc2)C(=O)CCl)cc1	Pf growth 96h inconclusive, Pf growth 48h 5.2µM
CC(=O)c1ccc(C(=O)N2CCC(n3nccc3NC(=O)C3CC3)CC2)cc1	none
CCOCCn1c(N2CCN(c3ccccc3)CC2)nc2c1c(=O)[nH]c(=O)n2C	Pf growth 96h inconclusive, Cycloheximide cs 21.2
c1ccc(-c2nccnc2-c2ccccc2)cc1	Pf growth 48h inconclusive
CCN(CC(=O)Nc1c(F)cccc1F)C(=O)c1ccc(NC(=O)CC2SC(N3CCCC3)=NC2=O)cc1 (stereo unspecified)	Pf growth 96h 13µM (no result: Shiga inhibitor, Cycloheximide cs)
Cc1nn(CCC#N)c(N)c1C1(O)C(=O)Nc2c(Cl)cc(Cl)cc21 (stereo unspecified)	Pf growth 96h inconclusive, Pf growth 48h inconclusive
CC(=O)c1cccc(NC(=O)CCC(=O)Oc2ccc(C)cc2)c1	none
